Results on 40 compounds are retold here after PubChem BioAssay (NCATS).

Records with an inconclusive call do not appear. A call without a number means that no potency is given here. Calls of active or inactive are those of the source. Calls come from the whole dose curve; as a rule, active = well fitted cell-killing curve with a large enough effect; inconclusive = small, poorly fitted or top-dose-only effect; inactive = no such curve, though single readings can be large or run the other way.
Potency is the fitted concentration of half-maximal effect.

A short description of this assay: qHTS of pediatric cancer cell lines to identify multiple opportunities for drug repurposing: Primary screen for OHS-50 cells (AID 1347103). Note: nearly all actives have a fitted effect of over 40% in size. To be noted: OHS-50 osteosarcoma viability, CellTiter-Glo luminescence, 48 h; series mostly up to 57.3 µM. From the text:
Drug repurposing or repositioning has been offered as a strategy for drug development in oncology programs. This approach has special potential for childhood cancers and other rare or orphan diseases, where the expected return on new drug development has been a disincentive to pharmaceuticals.
In this project we exploit the poly-pharmacology of drugs to discover new indications via phenotypic screening of a panel of 19 well-characterized cell lines derived from solid tumors seen in children and adolescents. The goal is to identify approved drugs with previously unrecognized anticancer properties that has the potential to reveal new mechanisms and biological processes involved in carcinogenesis or drug resistance. We employed a titration-based paradigm (quantitative high-throughput screening or qHTS), where all compounds were tested at multiple concentrations for their effect on cell viability. Concentration-response curves (CRCs) were derived directly from the primary screen, and both potency and efficacy values were used to identify compounds with robust bioactivity profiles. We screened the NIH Chemical Genomics Center (NCGC) Pharmaceutical Collection (NPC) and Mechanism Interrogation Plate (MIPE) small molecule collections of approved and investigational compounds against these cell lines; and measured metabolically active cells after 48 hours of compound treatment as a proxy for cell viability.
Assay Submitter: Nathalia J. Martinez, National Center for Advancing Translational Sciences, National Institutes of Health, Rockville, MD, USA; email: natalia.martinez@nih.gov
[1] Shen, M et al. Quantitative high-throughput phenotypic screening of pediatric cancer cell lines identifies multiple opportunities for drug repurposing. Oncotarget 2017 Dec 19;9(4):4758-4772. PMID 29435139.
The cells were obtained from University of North Carolina (UNC), Pediatric Preclinical Testing Program (PPT), and Coriell Institute (CI).
qHTS cell viability assay:
Cells were assayed in growth media at a density of 500-1,000 cells/well. Five microliters of cells were dispensed into 1,536-well, white, solid-bottom, TC-treated plates (Greiner Bio One) using a multidrop dispenser and incubated at 37 degrees C, 5% CO2, under a humidified atmosphere for 5 hours. Twenty-three nanoliters of compounds and controls (neutral control DMSO or positive control bortezomib at final concentration of 2.3 µM) were subsequently transferred by Kalypsys pintool. For primary screens, the MIPE collection was tested at 11-point dilutions (final concentrations range from 0.78 nM to 46 µM) and the NPC collection at 8-point dilutions (final concentrations range from 0.59 nM to 46 µM). Compounds tested in follow-up screens were assayed at 11-point dilutions. Cells were incubated for 48 hours, followed by addition of 3 µL of CellTiter-Glo (Promega). After a 15 min incubation at room temperature, samples were analyzed for luminescence intensity using a ViewLux High-throughput CCD imager equipped with clear filters.
For orientation: In qHTS, concentration-response curves come from the screen itself.
For `C[C@@H](O)[C@H]1C(=O)N2C(C(=O)O)=C(SCCN=CN)C[C@H]12`, the Potency entry is “inactive”.
In the case of `OCCN1CCN(CC/C=C2/c3ccccc3Sc3ccc(C(F)(F)F)cc32)CC1` it was 24.6 µM (active); in that of `CC(C)(C)NCC(O)c1cc(O)cc(O)c1` (stereo not given), “inactive”.
The same measure for `CC(C)NCC(O)c1cc(O)cc(O)c1` (stereo not given): “inactive”; for `NC(=O)c1cn(Cc2c(F)cccc2F)nn1`: “inactive”; for `CCCN(CCC)CCc1cccc2c1CC(=O)N2`: “inactive”.
As to `CCCNC(C)C(=O)Nc1ccccc1C` (stereo not given), the Potency result was “inactive”.
The same measure for `CCc1c(C)[nH]c2c1C(=O)C(CN1CCOCC1)CC2` (stereo not given): “inactive”; for `Cc1cccc(C)c1NC(=O)C(C)N` (stereo not given): “inactive”; for `c1cnc(N2CCN(Cc3ccc4c(c3)OCO4)CC2)nc1`: “inactive”.
In the case of `COCCc1ccc(OCC(O)CNC(C)C)cc1` (stereo not given) it was “inactive”; in that of `CC(C(=O)O)c1ccc(CC2CCCC2=O)cc1` (stereo not given), “inactive”.
The same measure for `CCn1nc(C(=O)O)c(=O)c2cc3c(cc21)OCO3`: “inactive”.
Consider `C=CCc1ccccc1OCC(O)CNC(C)C` (stereo not given), for which the Potency result is “inactive”.
For the compound `Cc1nc2sccn2c(=O)c1CCN1CCC(=C(c2ccc(F)cc2)c2ccc(F)cc2)CC1`, the Potency was 27.6 µM (active).
Take `O=c1[nH]c(=O)n([C@H]2C[C@H](O)[C@@H](CO)O2)cc1Br`: the Potency entry was “inactive”.
The same measure for `CCN(Cc1ccncc1)C(=O)C(CO)c1ccccc1` (stereo not given): “inactive”.
For `Nc1ncn([C@@H]2O[C@H](CO)[C@@H](O)[C@H]2O)c(=O)n1`, the Potency is 24.6 µM (active).
Regarding `NC(=Nc1ccccc1)Nc1ccccc1`, the Potency entry is “inactive”.
The same measure for `C(=C\c1ccccc1)/CN1CCN(C(c2ccccc2)c2ccccc2)CC1`: 27.6 µM (active); for `CN=C(NC#N)NCCSCc1nc[nH]c1C`: “inactive”; for `CN(C)C(=O)Oc1ccc[n+](C)c1`: “inactive”.
Take `Cc1nnc(SCC2=C(C(=O)O)N3C(=O)[C@@H](NC(=O)Cn4cnnn4)[C@H]3SC2)s1`: the Potency result is “inactive”.
In the case of `CCCCNc1c(C(=O)OCC)c(C)nc2c1cnn2CC` it was 34.7 µM (active); in that of `CCCN(CCC)C(=O)C(CCC(=O)O)NC(=O)c1ccccc1` (stereo not given), “inactive”.
`C[C@]12CCC(=O)C=C1CC[C@@H]1[C@@H]2C(=O)C[C@@]2(C)[C@H]1CC[C@]2(O)C(=O)CO`: the Potency entry is “inactive”.
In the case of `O=C1CC2(CCCC2)CC(=O)N1CCCCN1CCN(c2ncccn2)CC1` it was “inactive”.
On to `C[N+](C)(C)CCCCCCCCCC[N+](C)(C)C`, for which the Potency entry is “inactive”.
In the case of `NC1=NCC2c3ccccc3Cc3ccccc3N12` (stereo not given) it was “inactive”.
The same measure for `CC(C)NNC(=O)c1ccncc1`: “inactive”.
In the case of `CCn1cc(C(=O)O)c(=O)c2cc3c(cc21)OCO3` it was “inactive”; in that of `C[N+](C)(C)CCOC(N)=O`, “inactive”; in that of `CC(=O)OC(C)C[N+](C)(C)C` (stereo not given), “inactive”.
On to `CC(C)COCC(CN(Cc1ccccc1)c1ccccc1)N1CCCC1` (stereo not given), for which the Potency is 19.5 µM (active).
Turning to `Cc1cc(C)c(/C=C2\C(=O)Nc3ccccc32)[nH]1`, the Potency was 15.5 µM (active).
Regarding `CC(C)(Oc1ccc(CCNC(=O)c2ccc(Cl)cc2)cc1)C(=O)O`, the Potency result was “inactive”.
The same measure for `COCCOC(=O)C1=C(C)NC(C)=C(C(=O)OC(C)C)C1c1cccc([N+](=O)[O-])c1` (stereo not given): 24.6 µM (active); for `CC1=NS(=O)(=O)c2cc(Cl)ccc2N1`: “inactive”; for `CC(=O)OCC1=C(C(=O)O)N2C(=O)[C@@H](NC(=O)Cc3cccs3)[C@H]2SC1`: “inactive”.
Turning to `FC(F)(F)c1ccccc1-n1ccnc1`, the Potency result was “inactive”.
